# Screening results (PubChem BioAssay)
# Only some compounds are listed: those with a hit (about 3.5% of all), similar ones and a draw of the others.
# Mtb UGM inh: M. tuberculosis UGM enzyme inhibitors, primary screen, biochemical, fluorescence polarization, single point | inhibition, % at 10 µM | purified UGM, fluorescence polarization probe displacement | actives 0.06% (n = 320,000) | UDP-galactopyranose mutase (Mycobacterium tuberculosis (strain ATCC 25618 / H37Rv)), …; in the data active = inhibition above about 10%, passing the limit was not always enough
# Target sequence (P9WIQ1 whole entry, looked up): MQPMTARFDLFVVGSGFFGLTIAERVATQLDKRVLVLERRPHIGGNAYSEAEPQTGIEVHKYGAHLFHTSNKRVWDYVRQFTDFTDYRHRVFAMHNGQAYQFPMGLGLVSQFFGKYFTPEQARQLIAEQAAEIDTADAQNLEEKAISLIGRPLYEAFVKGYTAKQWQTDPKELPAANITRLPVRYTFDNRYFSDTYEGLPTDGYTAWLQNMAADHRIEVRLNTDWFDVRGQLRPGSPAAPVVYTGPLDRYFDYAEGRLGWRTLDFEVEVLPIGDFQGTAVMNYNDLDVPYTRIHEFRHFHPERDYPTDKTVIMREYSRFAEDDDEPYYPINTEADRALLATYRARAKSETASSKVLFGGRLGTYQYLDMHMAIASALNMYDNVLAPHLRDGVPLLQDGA
# FBA Mtb inh: Mtb FBA enzyme inhibitors, primary screen, biochemical, fluorescence, strain H37Rv. Fructose-bisphosphate aldolase (Mycobacterium tuberculosis (strain ATCC 25618 / H37Rv)), …. purified M. tuberculosis FBA, fluorescence read-out. inhibition, % at 1 µM. actives 2.3% (n = 360,000). AID 588726, 2011;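 note: 0% = vehicle and 100% = reference inhibitor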
# FadD28 FP inh: inhibitors of FadD28 bisubstrate probe binding, primary screen, biochemical, fluorescence polarization, single point; inhibition, % at 12.5 µM; actives 0.22% (n = 360,000); Mycobacterium tuberculosis FadD28 fatty-acid-AMP ligase; AID 588549, 2011; in the data active = inhibition above about 8.5%, passing the limit was not always enough
# GDH-TPI counter-1: GDH-TPI coupling enzyme inhibitors, primary screen, artefact control for M. tuberculosis FBA inhibitor project, biochemical, absorbance, full deck; actives 1.2% (n = 360,000); GDH-TPI coupled enzyme counterscreen, NADH absorbance; inhibition, % at 4.8 µM; in the data active = inhibition above about 30%;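 note: 0% = DMSO wells and 100% = wells lacking the enzyme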
# Mtb hypoxia rep: PubChem AID 1159583. M. tuberculosis hypoxia-regulated fluorescent reporter, fluorescence. fluorescence inhibition, % (concentration not given with the values). actives 0.1% (n = 300,000); in the data active = fluorescence inhibition mostly above about 23%, no sharp cut-off; inactive = mostly below about 17%
# Rv3671c protease: Rv3671c serine protease inhibitors, primary screen, biochemical, fluorescence polarization, M. tuberculosis H37Rv. P9WHR9. inhibition, % at 5.96 µM. actives 0.048% (n = 320,000); in the data active = inhibition above about 38%;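 note: extracellular domain of Rv3671c used as enzyme; 0% = enzyme with DMSO and 100% = no enzyme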
# Mtb FBA inh conf: M. tuberculosis aldolase blockers, biochemical, fluorescence, strain H37Rv, confirmation. AID 651616, 2012. purified M. tuberculosis FBA, fluorescence read-out. shares compounds with FBA Mtb inh. inhibition, % at 1 µM. actives 78% (n = 5,600);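 note: 0% = vehicle wells and 100% = reference inhibitor wells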
# GDH-TPI counter-2: GDH-TPI coupling enzyme inhibitors, artefact control for M. tuberculosis FBA inhibitor project, biochemical, fluorescence, high throughput; inhibition, % at 1 µM; actives 81% (n = 5,600); GDH-TPI coupled enzyme counterscreen; shares compounds with FBA Mtb inh; in the data active = inhibition above about 10%
# Active calls of the source: *; / = no result shown; + = active, no number. Cut-off read from the data, not from the text of the source, unless noted: active = inhibition above about 27%; inactive = the rest.
SMILES,Mtb UGM inh,FBA Mtb inh,FadD28 FP inh,GDH-TPI counter-1,Mtb hypoxia rep,Rv3671c protease,Mtb FBA inh conf,GDH-TPI counter-2
COc1cccc(C=NNC(=O)C(=O)NCc2cccnc2)c1O,/,/,/,/,6,/,/,/
CC(=O)OC[C@H]1O[C@@H](Sc2cccc3cccnc23)[C@H](OC(C)=O)[C@@H](OC(C)=O)[C@@H]1OC(C)=O,1,28*,-2,10,7,-3,57*,60*
Cc1cccn2c(=O)c3cc(C(=O)NCCc4ccccc4)c(=N)n(Cc4ccco4)c3nc12,6,30*,-2,-2,-1,-12,+,+
O=C(O)c1ccccc1NSc1ccccc1[N+](=O)[O-],-1,-3,-2,-3,2,6,/,/
O=C(O)/C=C\C(=O)Nc1ccccc1C(=O)NC1CCCCC1,-2,52*,0,7,-6,5,-2,-4
CCC(C)NC(=O)Cc1cn(C)c2ccccc12 (configuration not stated),-1,102*,-4,-7,14,2,9,-3
CCn1c(C)cc(/C=C2\NC(=O)N(CC(=O)Nc3ccc(F)cc3)C2=O)c1C,5,-2,1,6,18,10,/,/
CCCOc1ccc(C=NNC(=O)C(C)Sc2ccccn2)cc1OCC (configuration not stated),/,/,/,/,-4,/,/,/
CCN1C(=O)C2C(c3ccc(-c4ccc(C(C)=O)cc4)cc3)N3CCC[C@@]3(C(=O)OC)C2C1=O (some centres not stated),/,/,/,/,-9,/,/,/
O=C1OCc2cccc3cccc1c23,1,50*,-2,23,0,8,198*,174*
CCN(CC)CCN1C(=O)c2ccccc2NC1c1cccc(F)c1 (configuration not stated),2,51*,-1,8,-13,-8,27*,21*
Cc1cc(=O)[nH]c(NN=Cc2c(Cl)cccc2Cl)n1,/,-2,-3,17,/,/,/,/
CCN(C(=S)Nc1cc(S(=O)(=O)N2CCOCC2)ccc1Cl)c1cccc2ccccc12,-2,48*,-2,-1,-6,2,82*,56*
CCCCn1c(NC(=O)c2ccco2)c(S(=O)(=O)c2ccc(C)cc2)c2nc3ccccc3nc21,/,96*,-1,23,7,/,73*,47*
CCCCn1c(N)c(C(=O)NCc2cccs2)c2nc3ccccc3nc21,1,33*,0,7,1,-53,166*,142*
C/C(C=NNC(=O)c1ccccn1)=C\c1ccco1,/,/,/,/,-3,/,/,/
CCOC(=O)N1C2=NC(C(=O)OC)=C(C(=O)OC)C3N(C)c4ccccc4[C@]23CC1C(=O)OC (some centres not stated),/,/,/,/,16,/,/,/
CCCCCC=NNC(=O)c1[nH]c2ccc([N+](=O)[O-])cc2c1C,/,/,/,/,7,/,/,/
CCN(CC)c1ccc(C=NN2CCN(Cc3ccccc3)CC2)c(O)c1,/,/,/,/,7,/,/,/
CCN(CC)C(=O)COc1ccc2c(c1)C(=O)CC(C)(C)O2,9,59*,-1,9,-9,-3,87*,72*
COc1ccccc1CCC(=O)Nc1ccc2c(c1)c(=O)n(C)n2Cc1cccc(C(F)(F)F)c1,/,94*,0,2,/,/,+,197*
CCOC(=O)c1cc(-c2ccccc2)sc1NC(=O)C(C)C,-1,37*,-2,1,-5,1,125*,113*
COc1cc(NS(=O)(=O)c2ccc(NC(=O)c3cccs3)cc2)nc(OC)n1,4,75*,-6,1,-10,-12,-1,-8
